# Screening results as filed in PubChem.
# Cy5 interf NS3h: Cy5 fluorescence quenchers or enhancers, artefact control for HCV NS3 helicase inhibitor project, biochemical, ChemBridge library, Cy5 readout. Cy5-dT15 DNA with NS3h, fluorescence interference; actives lie on both sides; signal over control mean, under 1 quenches. 16,000 compounds, 6% hits. fluorescence interference ratio at 100 µM;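 active = compound fluorescence over control fluorescence at most 0.8, a quencher, or at least a set upper limit, an enhancer; inactive = ratio between 0.8 and the set upper limit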
# HCV NS3h FP: HCV NS3 helicase inhibitors, primary screen, biochemical, fluorescence polarization, ChemBridge library. Hepatitis C virus NS3 helicase. NS3h Cy5-dT15 DNA binding. inhibition, % at 100 µM. 16,000 compounds, 1.6% hits;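 active = inhibition above the average over every tested compound plus 3 SD, cut at about 40% in these data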
# Starred values were filed as active, the others as inactive. Compounds with a hit are over-represented: about 6.9% of the library has one in this group of screens.
SMILES,Cy5 interf NS3h,HCV NS3h FP
Cc1ccc(C2CC(C(F)(F)F)n3ncc(C(=O)N4CCSCC4)c3N2)cc1 (stereo not drawn),0.49*,15
O=C1c2ccccc2C(=O)c2c1cccc2S(=O)(=O)NNc1ccccc1,1.1,9
Cn1ccnc1/C=C(/OC(=O)c1ccc(Cl)cc1)c1ccc(Cl)cc1,0.98,-4
CCCOc1ccc(C2C3=C(CC(C)(C)CC3=O)OC3=C2C(=O)CC(C)(C)C3)cc1OCC,0.78*,9
CC(Oc1ccc(Cl)cc1Cl)C(=O)NCCN(C)C (stereo not drawn),0.71*,4
O=C1NC(=S)N/C1=C\c1ccc(Oc2ccc([N+](=O)[O-])cn2)cc1,0.98,-1
O=C1CC(c2ccccc2)CC2=C1C(c1ccc([N+](=O)[O-])cc1)Nc1ccc(C(=O)c3ccccc3)cc1N2 (stereo not drawn),1.1,10
Cc1ccc(N2CN=C(c3ccccc3)NC2=S)cc1,0.75*,14
COC(=O)COc1ccc(/C=C2/C(=O)N(c3ccccc3)N=C2C)cc1,1.1,10
COc1ccc(/C=C2\C(=O)ON=C2C)cc1,1.1,12
Cc1ccc(S(=O)(=O)N2CCC(O)CC2C)cc1 (stereo not drawn),0.74*,20
Cc1cc(C)n(C(=O)CNC(=O)c2ccc(Br)cc2)n1,1.1,-7
CN(C)/C=C/C=C/C(=O)c1cccc(C(=O)/C=C/C=C/N(C)C)c1O,0.91,10
CCOC(=O)c1ccccc1NC(=O)CN(c1ccc(C)cc1)S(C)(=O)=O,0.81,42*
Cc1ccc(S(=O)(=O)N=C2C=C(Cl)C(=O)C(Br)=C2)cc1,0.61*,34
O=C1c2cccnc2C(=O)N1c1ccc(Oc2ccc(N3C(=O)c4cccnc4C3=O)cc2)cc1,0.68*,19
COc1ccc(CNC(=O)C(=O)Nc2ccccc2C)cc1,1.1,4
CC(=O)c1ccc(NC(=O)CSC(N)=O)cc1,0.95,9
CCOC(=O)C1=C(N)OC2=C(C(=O)CC(C)(C)C2)C1c1ccc(Cl)cc1Cl (stereo not drawn),1.1,0
COc1ccc(N(CC(=O)Nc2cccc(C(F)(F)F)c2)S(=O)(=O)c2ccccc2)cc1Cl,1,-8
COc1cc(C2C3=C(CC(C)(C)CC3=O)OC3=C2C(=O)CC(C)(C)C3)ccc1OCc1ccc([N+](=O)[O-])cc1,0.8*,10
c1ccc(NC2=Nc3cccc4cccc2c34)cc1,0.59*,24
O=C(c1cc2n(n1)C(C(F)(F)F)CC(c1ccc(Cl)cc1)N2)N1CCN(c2ccccc2)CC1 (stereo not drawn),0.93,24
COc1ccc2c(c1)C(NC(=O)C(F)(F)F)CC2=O (stereo not drawn),0.62*,-2
CC1(C)CC(=O)C(C2(C3C(=O)CC(C)(C)CC3=O)C(=O)Nc3ccccc32)C(=O)C1,1,1
SMILES,Cy5 interf NS3h,HCV NS3h FP
Cc1ccc(SCC(=O)Nc2cccc3ncccc23)cc1,1,16
Cc1ccc(Cl)cc1NC(=O)CSc1nc2ccccc2s1,1.1,6
S=C(NCCOCCOCCNC(=S)Nc1ccccc1)Nc1ccccc1,1.1,3
COc1ccc(C(=O)/C=C/Nc2ccccc2NS(=O)(=O)c2ccc([N+](=O)[O-])cc2)cc1OC,0.97,5
Cc1ccc(NC(=O)C2CC(=O)N(c3ccc(Br)cc3)C2)cc1Cl (stereo not drawn),1,20
CCOC(=O)C(C(=O)OCC)=C1Sc2ccccc2N1C,0.94,2
O=C(CSc1nc2sc3c(c2c(=O)n1-c1ccccc1)CCCC3)NCCc1ccccc1,0.89,-6
Cc1cc(C=C2C(=O)NC(=S)NC2=O)c(C)n1-c1ccc(N(C)C)cc1,0.97,-2
CC(NC(=O)NC(=O)c1cccc([N+](=O)[O-])c1)C1CC1 (stereo not drawn),0.64*,10
Cc1cccc(NC(=O)c2ccccc2C(F)(F)F)c1C,0.94,10
CCc1ccccc1NC(=O)c1cc2n(n1)C(C(F)(F)F)CC(c1ccccc1)N2 (stereo not drawn),1,6
O=C(/C=C/c1ccc(F)cc1)Nc1cccc(C(F)(F)F)c1,0.95,4
Cc1ccc(C2=C/C(=C\c3ccc(-c4ccccc4C(=O)O)o3)C(=O)O2)cc1,0.79*,24
COc1ccc(C2C3=C(CC(C)(C)CC3=O)OC3=C2C(=O)CC(C)(C)C3)cc1Br,0.89,16
CN(CCOC(=O)C(C)(c1ccccc1)c1ccccc1)C(C)(C)C,0.76*,6
O=C1NN(c2ccccc2)C(=O)/C1=C/c1cccn1-c1ccc([N+](=O)[O-])cc1,0.61*,30
C=CCOc1ccc(C=C2C(=O)NC(=O)NC2=O)cc1OC,1,38
CCOc1cc(/C=C(\C#N)c2nn(CCO)c(N)c2C#N)cc(Br)c1OC,0.99,-18
CC1CCN(C(=O)c2ccc(Cl)cc2Cl)CC1,1.1,-1
COc1ccc(N(CC(=O)Nc2ccc(Br)cc2)S(=O)(=O)c2ccc(OC)c(OC)c2)cc1,0.7*,10
COc1ccccc1OCCn1cc(/C=C2/C(=O)NC(=O)N(c3ccccc3)C2=O)c2ccccc21,0.9,-9
Cc1ccc(C2C3=C(CC(C)(C)CC3=O)OC3=C2C(=O)CC(C)(C)C3)o1,0.67*,16
COC(=O)c1ccc2c(c1O)C(=O)c1ccccc1C2=O,0.8*,-8
CC(/C=C1\SC(=S)N(C(Cc2ccccc2)C(=O)O)C1=O)=C\c1ccccc1 (stereo not drawn),1,-2
CCC(=O)Oc1cc2oc(=O)c(CC)c(C)c2cc1CC,0.98,-2
SMILES,Cy5 interf NS3h,HCV NS3h FP
O=[N+]([O-])c1cc(NS(=O)(=O)Cc2ccccc2)ccc1F,0.63*,-2
COc1ccc(C2N(c3ccccc3)CCN2c2ccccc2)cc1O,0.75*,11
CCOc1ccc(NC(=O)c2ccc(C)c([N+](=O)[O-])c2)cc1,1,5
Cc1cc(=O)[nH]c(Nc2nc(C)c3cccc(C)c3n2)n1,1.1,36
COc1ccccc1/C=c1/sc2nc3c(Br)c(C)c(C)cc3n2c1=O,1,4
Cc1cc(Cl)c2cc(C(=O)O)ccc2n1,0.99,2
COc1ccc(NC(=O)C(=O)NCc2ccc(C)cc2)cc1Cl,1.1,-6
O=C(NCc1ccccc1)c1ccccc1Cl,0.79*,7
Cc1ccc(S(=O)(=O)Nc2ccc(S(=O)(=O)NC(=O)C3CCCCC3)cc2)cc1,0.72*,12
O=C(Nc1ccc(S(=O)(=O)N2CCCCCC2)cc1)c1cccc([N+](=O)[O-])c1,0.93,-3
O=C(Nc1ccccc1C(=O)Nc1ccccn1)c1ccco1,1.1,42*
O=C(CN1C(=O)S/C(=C/c2ccccc2F)C1=O)Nc1ccccc1,1,13
COc1cc(C=Nc2ccc(S(N)(=O)=O)cc2)ccc1O,1.1,5
Cc1ccc(NC(=O)/C(C#N)=C/c2ccc(-c3ccc(Cl)c(C(=O)O)c3)o2)cc1Cl,1,19
O=C1NC(=S)NC(=O)C1=Cc1ccccc1OCc1ccc([N+](=O)[O-])cc1,0.68*,30
CC(=O)C1=C(Nc2ccccc2)CC(C)(O)C(C(C)=O)C1c1cccnc1 (stereo not drawn),1.1,4
CC(C)N(C(=O)c1ccc(C(=O)Nc2ccc(Nc3ccccc3)cc2)cc1)C(C)C,0.7*,17
O=C(Nc1ccc(Cl)cc1)c1cc2ccccc2cc1O,0.98,5
O=C(Cc1ccc(F)cc1)NCc1ccccc1,0.59*,3
COC(C)(C)CNS(=O)(=O)c1ccc(C)cc1,0.74*,9
COc1ccc(OC)c(CN2CCN(C(=O)CC(C)C)CC2)c1,1.1,-17
Cc1cc(-c2ccccc2)nc2cc(C(=O)N3CCCC3)nn12,1,1
